According to PubChem BioAssay (NCATS):
Records with an inconclusive call do not appear. Unmarked numbers belong to inactive results. The source made the active and inactive calls. Calls come from the whole dose curve; as a rule, active = well fitted curve in the direction sought with a large enough effect; inconclusive = small, poorly fitted or top-dose-only effect, or another doubt; inactive = no such curve, though single readings can be large; an effect the other way counts as inactive or inconclusive.

tested on: not listed separately; test: Primary redox qHTS assay for identification of artifact compounds. (AID 1845223); details: Amplex Red/HRP redox cycling with DTT, fluorescence; series mostly up to 53.8 µM; redox activity (% of DA3003): at the top concentration;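 note: 0% = DMSO and 100% = reference compound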
Procedure, shortened: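 Amplex Red (25 uM) and HRP (250 mU/mL) in HBSS, with compounds for 15 min, then 250 uM DTT for 30 min, room temperature, dark. Fluorescence 525/598 nm read; normalized to DMSO and 10 uM DA3003; Hill fit.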

Compound	redox activity (% of DA3003)
c1cncc(OC[C@@H]2CCN2)c1	-6.4%
Cc1c(Cl)c(OCC(=O)N2CCN(C)CC2)nc2sc(C(=O)NC3CC3)c(N)c12	6.07%
CN1CCc2cc3c(cc2C1C1OC(=O)c2c1ccc1c2OCO1)OCO3 (stereo not given)	-17.7%
C#CCO[C@H]1CN2CCC1CC2	-3.99%
CC1CCCC(O)CC(=O)Cc2cc(O)cc(O)c2C(=O)O1 (stereo not given)	-7.06%
COc1ccsc1CNCC[C@@]1(c2ccccn2)CCOC2(CCCC2)C1	-0.534%
C1=C(c2cnc[nH]2)c2ccsc2CC1	3.88%
CC1=CC2(O)/C=C/C(C)(O)C(O)C(O)/C=C/C(=O)OC23C(=O)NC(CC(C)C)C3C1C (stereo not given)	8.82% [at 25.6 µM]
C/C=C1/CN2CC[C@]34C(=Nc5ccc(OC)cc53)C2C[C@@H]1C4(CO)C(=O)OC (stereo not given in full)	-8.77%
Cc1cccc(NC(=O)N[C@H]2CN(C)c3ccccc3C(c3ccccc3)=N2)c1	1.34%
Oc1ccc2c3c1O[C@H]1c4[nH]c5c(N=C=S)cccc5c4C[C@@]4(O)[C@@H](C2)N(CC2CC2)CC[C@]314	16.3%
C[C@@H]1CCC/C=C/[C@H]2C[C@@H](O)C[C@@H]2[C@@H](O)/C=C/C(=O)O1	-4.65%
C[C@]12CCC(=O)C=C1CC[C@@H]1[C@@H]2[C@@H](O)C[C@]2(C)C(=O)CC[C@@H]12	-0.803%
CCC(C)(O)C1(C(=O)O)COC(=O)C1 (stereo not given)	-6.52% [at 85.7 µM]
COC(=O)C1=COC(C)C2CN3CCC4(C(=O)Nc5ccccc54)C3CC12 (stereo not given)	-8.1%
CC1(C)C(=O)N(c2ccc(C#N)c(C(F)(F)F)c2)C(=O)N1CCCCO	0.944%
O=C1N[C@@H](Cc2ccccc2)CN2CCCC[C@@H]12	-10.1%
CN1C(=O)CN=C(c2ccccc2Cl)c2cc(Cl)ccc21	-2.48%

tested on: CRL-7250; test: Cytotoxic Profiling of Annotated Libraries Using Quantitative High-Throughput Screening (AID 1296008); details: Five cell lines viability, CellTiter-Glo ATP luminescence, 48-72 h; max response: active compounds read low; note: nearly all actives have a fitted effect of over 60% in size; note: potency is the fitted concentration of half-maximal effect; for max response: % is set by controls: 0 for no effect and ±100 for the full control effect
Procedure, shortened: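 Compounds were pin-transferred onto cells and incubated 48 or 72 hr at 37 degree Celsius, 95% humidity. CellTiter-Glo was added, plates sat 10 min at room temperature, then ATP-coupled luminescence was imaged as the viability read-out.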

Compound	outcome	max response [%]	Potency
C/C=C(/C)C1C=CC2CC(C)CC(C)C2C1/C(O)=C1\C(=O)NC(CC(C)(O)C(=O)O)C1=O (stereo not given)	inactive		
CS[C@]1(CO)C(=O)N2[C@H]3C(=CC=C[C@@H]3O)C[C@@]2(SC)C(=O)N1C	inactive		
COc1ccc2c3c4n(c2c1)[C@@H](C=C(C)C)OOC(C)(C)C[C@@H]4N1C(=O)[C@@H]2CCCN2C(=O)[C@]1(O)[C@H]3OCC=C(C)C	inactive		
CC1=CC2/C=C(\C)CCCC(O)/C=C/C(=O)OC23C(=O)NC(CC(C)C)C3C1C (stereo not given)	inactive		
C=CC(C)(C)c1[nH]c2c(CC=C(C)C)cc(CC=C(C)C)cc2c1C[C@@H]1NC(=O)[C@H](C)NC1=O		3.03	
COc1cc(O)c2c(c1)/C=C/C[C@@H](O)[C@@H](O)C(=O)CCC[C@H](C)OC2=O			14.3 µM (active)
CC(=O)O[C@H]1CC[C@H]2[C@@H]3CC[C@H]4CC(=O)C=C(C)[C@]4(C)[C@H]3CC[C@]12C		-4.94	
COc1cc(N2CCN(C)CC2)ccc1N		0.376	
COCC(C(=O)OC1CC2CCC(C1)N2C)c1ccccc1 (stereo not given)		-5.38	
N#CC(O[C@@H]1O[C@H](CO)[C@@H](O)[C@H](O)[C@H]1O)c1ccccc1 (stereo not given in full)	inactive		
CC[C@H]1C2CC3[C@@H]4N(C)c5ccccc5[C@]45C[C@@H]([C@H]2[C@H]5O)N3[C@H]1O		3.45	
NC(=O)c1ncn2c1CN=C(c1ccccc1Br)c1cc(F)ccc1-2		-2.22	
Cc1c(N2C(=O)[C@@H]3[C@H](O)CCN3C2=O)ccc(C#N)c1Cl		-13.8	
CC(=O)O[C@@H]1[C@H]2CC[C@H]3[C@@](C)(O)[C@@H]4C[C@H](O)C(C)(C)[C@@]4(O)[C@H](O)C[C@@]13C[C@@]2(C)O	inactive		
CC(=O)N1N=C(c2ccc(N)cc2)c2cc3c(cc2C[C@H]1C)OCO3		-0.992	
COC(=O)[C@]12CCCC(C)(C)C1CCc1cc(C(C)C)c(O)c(O)c12 (stereo not given in full)		-0.302	
COc1ccc(CN(C(=O)[C@@H](N)Cc2c(C)cc(C(N)=O)cc2C)[C@@H](C)c2ncc(-c3ccccc3)[nH]2)cc1C(=O)O		-8.53	
C=CC/C=C\C/C=C\CCCCCCCc1cc(O)cc(O)c1		-22.2	
CN1C2CCC1CC(OC(=O)N1Cc3ccccc3NC1=O)C2 (stereo not given)	inactive		
COC(=O)CC1CC2(C(=O)c3c(O)cccc3C2(O)C(=O)OC)C(C)O1 (stereo not given)		2.33	
c1cncc(OC[C@@H]2CCN2)c1		0.617	
Cc1c(Cl)c(OCC(=O)N2CCN(C)CC2)nc2sc(C(=O)NC3CC3)c(N)c12		-0.463	
